The subject of the assay is HCoV-OC43. Also on record: species or system RD; HTS, protection from HCoV-OC43 induced cell death, luminescent cell viability (CellCounting-Lite 2.0), inhibition rate. Conditions: 24 h post infection, 1 h compound pre-incubation, 10 µM, inhibitor.

The structures appear in SMILES notation. Where a name gives a salt, the structure may show the parent alone. Read-outs that look alike come from different tables or passages of the source. In all, about 3,300 compounds went through this assay and about 60 (2%) showed an effect of 50% or more. Many of the other results were omitted from the sample, so strong results are more common in it than they were.

These results are taken from PMC12431657, “Discovery and mechanistic insights of dibenzoylmethane as a broad spectrum inhibitor of coronavirus” (PLOS Pathogens, 2025).

`C=C1[C@@H](C)[C@H]2[C@H](Cc3ccccc3)NC(=O)[C@]23OC(=O)/C=C/[C@H](O)CCC[C@@H](C)C/C=C/[C@H]3[C@@H]1O` [Cytochalasin B]: the “OC43 Inhibition rate” value is on record as 63%. For `CC(C)=CCC[C@](C)(O[C@@H]1O[C@H](CO)[C@@H](O)[C@H](O)[C@H]1O)[C@H]1CC[C@]2(C)[C@@H]1[C@H](O)C[C@@H]1[C@@]3(C)CC[C@H](O)C(C)(C)[C@@H]3[C@@H](O[C@@H]3O[C@H](CO)[C@@H](O)[C@H](O)[C@H]3O[C@@H]3OC[C@@H](O)[C@H](O)[C@H]3O)C[C@]12C` [Notoginsenoside R1], the “OC43 Inhibition rate” value turned out to be 0.5%. For the molecule `CCC/C=C1\OC(=O)C2=C1CC[C@H](O)[C@H]2O` [Senkyunolide I], the “OC43 Inhibition rate” value is -0.4%. Take `Cn1cnc2c(ncn2[C@@H]2O[C@H](CO)[C@@H](O)[C@H]2O)c1=O` [1-Methylinosine]: the “OC43 Inhibition rate” value stood at 0.1%. On to `COc1ccc(-c2oc3c(CC=C(C)C)c(O)cc(O)c3c(=O)c2O[C@@H]2O[C@@H](C)[C@H](O)[C@@H](O)[C@H]2O)cc1` [Baohuoside I], for which the “OC43 Inhibition rate” value came out at 70.2%. As to `O=c1cc(-c2ccc(O)cc2)oc2c([C@@H]3O[C@H](CO)[C@@H](O)[C@H](O)[C@H]3O)c(O)c([C@@H]3OC[C@@H](O)[C@H](O)[C@H]3O)c(O)c12` [Vicenin-1], the “OC43 Inhibition rate” value came out at -1.7%. For the molecule `COc1ccc(-c2oc3c(CC=C(C)C)c(O)cc(O)c3c(=O)c2O[C@@H]2O[C@@H](C)[C@H](O)[C@@H](O)[C@H]2O[C@@H]2O[C@@H](C)[C@H](O)[C@@H](O)[C@H]2O)cc1` [2''-O-Rhamnosylicariside II], the “OC43 Inhibition rate” value turned out to be 0.3%. `COc1ccc(-c2oc3c(CC=C(C)C)c(O[C@@H]4O[C@H](CO)[C@@H](O)[C@H](O)[C@H]4O)cc(O)c3c(=O)c2O[C@@H]2O[C@@H](C)[C@H](O)[C@@H](O)[C@H]2O[C@@H]2OC[C@@H](O)[C@H](O)[C@H]2O)cc1` [Epimedin B]: the “OC43 Inhibition rate” value is listed as 1%. Same read-out and setting: to `CC(=O)c1cc2c(CO)cc(O)cc2oc1=O` [Armillarisin A] belongs -0.4%. `CC(C)=CCc1c(-c2ccc(O)cc2O)oc2c3c(cc(O)c2c1=O)OC(C)(C)C=C3` [Morusin]: the “OC43 Inhibition rate” value is recorded as 5.8%. The same measure, in the same setting: for `COc1nccc(N)n1` [2-O-Methylcytosine] the value was 0.2%. Still for that read-out and setting: for `COc1cc2c(cc1OC)-c1cc3ccc4c(c3c(=O)n1CC2)OCO4` [8-Oxoepiberberine] the value was 10.1%. Take `CCCCCCCCCC(=O)N[C@@H](Cc1c[nH]c2ccccc12)C(=O)N[C@H](CC(N)=O)C(=O)N[C@@H](CC(=O)O)C(=O)N[C@@H]1C(=O)NCC(=O)N[C@@H](CCCN)C(=O)N[C@@H](CC(=O)O)C(=O)N[C@H](C)C(=O)N[C@@H](CC(=O)O)C(=O)NCC(=O)N[C@H](CO)C(=O)N[C@@H]([C@H](C)CC(=O)O)C(=O)N[C@@H](CC(=O)c2ccccc2N)C(=O)O[C@@H]1C` [Daptomycin]: the “OC43 Inhibition rate” value stood at 62.7%. Same read-out and setting: for `O=c1cc(-c2ccccc2)oc2c1ccc1ccccc12` [Alpha-Naphthoflavone] the value was 65.1%. Regarding `COc1ccc2cc3n(c(=O)c2c1OC)CCc1cc2c(cc1-3)OCO2` [Oxyberberine], the “OC43 Inhibition rate” value is listed as 58.7%. Still for that read-out and setting: for `CC(=O)O[C@H]1C[C@@]2(C)[C@@H](C[C@@H](O)[C@H]3[C@@]4(C)CC[C@@H](O)[C@@H](C)[C@@H]4CC[C@@]32C)/C1=C(\CCC=C(C)C)C(=O)O` [Fusidic acid (sodium salt)] the value was 1.2%; for `C[C@@H](O)CO` [(R)-(-)-1,2-Propanediol], -0.2%; for `C=C1C(=O)O[C@H]2C[C@@H](C)[C@@H]3CCC(=O)[C@@]3(C)[C@@H](OC(C)=O)[C@H]12` [Ergolide], 10.6%.

For `O=c1c2c3c(ccc2cc2n1CCc1cc4c(cc1-2)OCO4)OCO3` [8-Oxocoptisine], the “OC43 Inhibition rate” value is recorded as -0.2%. Turning to `O=C(O)c1ccccc1` [Benzoic acid], the “OC43 Inhibition rate” value is reported as -0.2%.

Regarding `C=C1C[C@@]23CC[C@H]4[C@@](C)(CCC[C@@]4(C)C(=O)O[C@@H]4O[C@H](CO)[C@@H](O)[C@H](O)[C@H]4O[C@@H]4O[C@H](CO)[C@@H](O)[C@H](O)[C@H]4O)[C@@H]2CC[C@]1(O[C@@H]1O[C@H](CO)[C@@H](O)[C@H](O[C@@H]2O[C@H](CO)[C@@H](O)[C@H](O)[C@H]2O)[C@H]1O[C@@H]1O[C@H](CO)[C@@H](O)[C@H](O)[C@H]1O)C3` [Rebaudioside D], the “OC43 Inhibition rate” value is given as 1.1%. For the molecule `CC(C)=CCc1c(O)cc(O)c2c(=O)cc(-c3ccc(O)cc3)oc12` [Licoflavone C], the “OC43 Inhibition rate” value is 7.3%. In the case of `CCC/C=C\C=C\CCCCCCCCCO` [Bombykol], the “OC43 Inhibition rate” value is 1.1%. In the case of `CC(C)=CCC[C@](C)(O)[C@@H]1CC=C(C)CC1` [Levomenol], where the note is “OC43 Inhibition rate, 24 h”, the “OC43 Inhibition rate” value came to -0.7%. Consider `CC(=O)NCCCC[C@H](N)C(=O)O` [Nepsilon-Acetyl-L-lysine], for which the “OC43 Inhibition rate” value was -0.2%. Consider `CN1C[C@@H]2C[C@H](C1)c1cccc(=O)n1C2` [N-Methylcytisine], for which the “OC43 Inhibition rate” value is listed as -2.8%. Take `O=C(O)c1ccncc1` [Isonicotinic acid]: the “OC43 Inhibition rate” value turned out to be -0.2%. As to `COc1cc([C@H]2Oc3cc([C@H]4Oc5cc(O)cc(O)c5C(=O)[C@@H]4O)ccc3O[C@@H]2CO)ccc1O` [Silibinin], under “OC43 Inhibition rate, 24 h”, the “OC43 Inhibition rate” value is on record as 1.4%. For `COc1ccc([C@H]2OC[C@H]3[C@@H]2CO[C@@H]3c2ccc(OC)c(OC)c2)cc1OC` [Pinoresinol dimethyl ether], the “OC43 Inhibition rate” value (OC43 Inhibition rate, 24 h) worked out at 1.1%.

As for `Nc1ncnc2c1ncn2[C@@H]1O[C@H](CO)C[C@H]1O` [Cordycepin], the “OC43 Inhibition rate” value is listed as -0.3%. Same read-out and setting: to `CCCCC1OC(=O)C2=CCCCC21` (stereo not shown) [Sedanolide] belongs -0.1%.

On to `Oc1cc(O)cc(/C=C/c2c(O)cccc2O)c1` [Gnetol], for which the “OC43 Inhibition rate” value is on record as -1%.

For `CCC/C=C1\OC(=O)C2=C1CC[C@@H](O)[C@H]2O` [Senkyunolide H], the “OC43 Inhibition rate” value is reported as -0.5%. The same measure, in the same setting: to `O=C(CC(=O)c1ccccc1)c1ccccc1` [DBM, dibenzoylmethane] belongs 102.9%; to `O=C(O)c1ccc(=O)oc1` [Coumalic acid], 10.5%. Regarding `CC1(C)[C@H](OC(=O)c2ccccc2)CC[C@]2(C)C3=CC[C@@]4(C)[C@@H]5C[C@](C)(COC(=O)c6ccccc6)CC[C@]5(C)CC[C@]4(C)C3=CC[C@@H]12` [3,29-O-Dibenzoyloxykarounidiol], the “OC43 Inhibition rate” value worked out at -4.4%. In the case of `CC(C)=CCc1c(-c2ccc(O)cc2O)oc2c(CC=C(C)C)c(O)cc(O)c2c1=O` [Mulberrin], the “OC43 Inhibition rate” value amounted to 51.7%.
